Experimental data: PubChem BioAssay (Tox21)
Inconclusive results are not listed. Active and inactive are the calls of the source. Unless noted, calls come from the whole dose curve; as a rule, active = well fitted curve in the direction sought with a large enough effect in the repeat runs; inconclusive = weak or mixed curves; inactive = no such curve, though single readings can be large; an effect the other way counts as inactive or inconclusive.

What was measured:
[1] = qHTS assay to identify small molecule agonists of the hypoxia (HIF-1) signaling pathway - cell viability counter screen (AID 1224844; calls by dose curve; note: nearly all actives have a fitted effect of over 50% in size)
Summary of the method: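 CellTiter-Glo luminescence read-out, 30 min RT, taken in the same wells as the beta-lactamase HRE reporter assay; HRE-bla ME-180 cells, 0.5% dialyzed FBS, 17 hr compound treatment at 37C, 5% CO2.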

[2] = qHTS assay to identify small molecule agonists of H2AX (AID 1224845; active = well fitted activation curve with a large enough effect in the signal ratio in the repeat runs, not every such curve was filed as active; the % refers to the signal ratio)
Summary of the method: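 Phospho-H2AX Ser139 measured by HTRF (ex 320 nm; em 665 and 620 nm) after 24 hr antibody incubation. Compounds, 15 concentrations, 0.76% DMSO, were applied to CHO-K1 cells for 3hr at 37C before lysis.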

[3] = qHTS assay to identify small molecule agonists of the hypoxia (HIF-1) signaling pathway (AID 1224846; active = well fitted activation curve with a large enough effect in the signal ratio in the repeat runs, not every such curve was filed as active; the % refers to the signal ratio)
Summary of the method: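 Beta-lactamase FRET read-out (CCF4-AM substrate) from ME-180 cells carrying an HRE-driven bla reporter, after 17 hrs compound exposure at 37C/5% CO2. Cells were seeded at 2,000 per well in 0.5% dialyzed FBS medium and preincubated 5 hrs.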

[4] = qHTS assay to identify small molecule antagonists of the estrogen related receptor (ERR) signaling pathway from Tox21 library (AID 1224848); note: nearly all actives have a fitted effect of over 50% in size
Summary of the method: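 Luciferase luminescence (ONE-Glo, 30 min room temperature) was the read-out. Cells of the NTP-supplied ERR line, 2,000 per well, were given 6 h at 37 C before compound addition in DMSO and 18 h exposure at 37 C.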

[5] = qHTS assay to identify small molecule agonists of the estrogen related receptor (ERR) signaling pathway from Tox21 library (AID 1224849; calls by dose curve; note: nearly all actives have a fitted effect of over 15% in size); settings: ERR reporter cell line, ONE-Glo luciferase, 18 h; at 92.4 µM (top of the series) unless noted
Summary of the method: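 Luminescence readout (ONE-Glo, 30 min RT) after 18 h compound exposure at 37 C of NTP-supplied ERR reporter cells; cells were plated 6 h before compound addition by pin tool.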

[6] = qHTS RealTime-Glo MT Cell Viability Assay in HepG2 cells - 24 hour (AID 1224867); note: nearly all actives have a fitted effect of over 50% in size
Summary of the method: (§1)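 Tox21 10K library screened in qHTS format on HepG2 cells carrying RealTime-Glo reagents. Compounds were added after a 5 h preincubation, and the luminescent signal from continuous culture was measured repeatedly during 40 h treatment.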

[7] = qHTS RealTime-Glo MT Cell Viability Assay in HEK293 cells - 32 hour (AID 1224868); note: top concentration of the series differs between compounds; nearly all actives have a fitted effect of over 50% in size
Summary of the method: (§2)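 Luminescence generated by NanoLuc from substrate produced by living HEK293 cells served as the viability signal. Each value reflects the reading at its stated time point during continuous 40 h compound exposure at 37 C.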

[8] = qHTS RealTime-Glo MT Cell Viability Assay in HepG2 cells - 40 hour (AID 1224870); note: nearly all actives have a fitted effect of over 50% in size
Summary of the method: (§3)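 Real-time viability: cells seeded at 600 per well together with NanoLuc and cell-permeant prosubstrate, compounds added after 5 h incubation. Luminescence tracked at 0, 8, 16, 24, 32 and 40 h of exposure.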

[9] = A CellTox Green Cytotoxicity Assay to monitor cytotoxicity in HEK293 cells - 40 hour (AID 1224871); note: nearly all actives have a fitted effect of over 45% in size
Summary of the method: (§4)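 Read-out: fluorescence of a cell-impermeant cyanine dye staining DNA of dead cells, proportional to cytotoxicity. HEK293, 600 cells/well with reagent, compound (23 nL DMSO) added after 5 h; reads at 0, 8, 16, 24, 32, 40 h.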

[10] = qHTS RealTime-Glo MT Cell Viability Assay in HEK293 cells - 16 hour (AID 1224872)
Summary of the method: as §2

[11] = qHTS RealTime-Glo MT Cell Viability Assay in HepG2 cells - 8 hour (AID 1224873); note: nearly all actives have a fitted effect of over 55% in size
Summary of the method: as §3

[12] = A CellTox Green Cytotoxicity Assay to monitor cytotoxicity in HEK293 cells - 24 hour (AID 1224875); note: nearly all actives have a fitted effect of over 45% in size
Summary of the method: as §4

[13] = A CellTox Green Cytotoxicity Assay to monitor cytotoxicity in HepG2 cells - 16 hour (AID 1224876); note: nearly all actives have a fitted effect of over 45% in size
Summary of the method: (§5)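 HepG2, 600 cells/well premixed w/ CellTox Green; 5 h settle, 37 C/5% CO2; pintool cpd add (DMSO); 37 C, 40 h; fluorescence read at 0, 8, 16, 24, 32, 40 h.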

[14] = qHTS RealTime-Glo MT Cell Viability Assay in HepG2 cells - 32 hour (AID 1224877); note: nearly all actives have a fitted effect of over 55% in size
Summary of the method: as §1

[15] = A CellTox Green Cytotoxicity Assay to monitor cytotoxicity in HepG2 cells - 24 hour (AID 1224878); note: nearly all actives have a fitted effect of over 45% in size
Summary of the method: as §5

[16] = A CellTox Green Cytotoxicity Assay to monitor cytotoxicity in HepG2 cells - 40 hour (AID 1224879); note: nearly all actives have a fitted effect of over 40% in size; note: potency is the fitted concentration of half-maximal effect
Summary of the method: as §5

[17] = qHTS RealTime-Glo MT Cell Viability Assay in HEK293 cells - 0 hour (AID 1224880)
Summary of the method: (§6)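 Luminescence readout at each listed time point; HEK293, 600 cells/well, RealTime-Glo MT reagent added with cells; compounds pinned (23 nL in DMSO) after 5 h at 37 C; continuous culture at 37 C.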

[18] = qHTS assay to identify small molecule agonists of H2AX - cell viability counter screen (AID 1224847; calls by dose curve; note: top concentration of the series differs between compounds; nearly all actives have a fitted effect of over 30% in size)
Summary of the method: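 Compounds tested at 15 concentrations were incubated 3 hr at 37C with wild-type CHO-K1 cells; cellular ATP-based luminescence (CellTiter-Glo) indicated viability.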

[19] = qHTS RealTime-Glo MT Cell Viability Assay in HEK293 cells - 40 hour (AID 1224874); settings: RealTime-Glo luminescence; max response: hits give low values; note: nearly all actives have a fitted effect of over 50% in size
Summary of the method: as §6

[20] = A CellTox Green Cytotoxicity Assay to monitor cytotoxicity in HEK293 cells - 0 hour (AID 1224869); note: nearly all actives have a fitted effect of over 50% in size
Summary of the method: as §4
% is set by controls: 0 for no effect and ±100 for the full control effect.

COc1cc(C)ccc1C(C)C
inactive: Potency [1] | Potency [2] | outcome [3] | Potency [4] | activity change, positive = activation [5] -0.104% | Potency [6] | Potency [7] | Potency [8] | Potency [9] | Potency [10] | outcome [11] | Potency [12] | Potency [13] | Potency [14] | Potency [15] | Potency [16] | outcome [17]

CCCCN1C[C@H](O)[C@@H](O)[C@H](O)[C@H]1CO
inactive: Potency [1] | Potency [2] | Potency [18] | Potency [6] | Potency [8] | Potency [9] | Potency [10] | outcome [11] | max response [19] 5.15% | Potency [12] | Potency [14] | Potency [15] | Potency [16] | outcome [17]

CC1(C)S[C@@H]2[C@H](NC(=O)C(C(=O)O)c3ccccc3)C(=O)N2[C@H]1C(=O)O (stereo partly drawn)
inactive: Potency [1] | Potency [2] | Potency [18] | Potency [4] | activity change, positive = activation [5] 8.06% [at 42.5 µM] | Potency [6] | Potency [7] | Potency [20] | Potency [8] | Potency [9] | Potency [10] | outcome [11] | max response [19] -0.907% | Potency [12] | Potency [13] | Potency [14] | Potency [15] | outcome [17]

CN1CCN(C2=Nc3ccccc3Oc3ccc(Cl)cc32)CC1
inactive: Potency [1] | Potency [2] | Potency [18] | activity change, positive = activation [5] -21.9% [at 42.5 µM] | Potency [6] | Potency [7] | Potency [20] | Potency [8] | Potency [9] | Potency [10] | outcome [11] | max response [19] -25.8% | Potency [12] | Potency [13] | Potency [14]
active: Potency [16] 19 µM

NC(Cc1ccc(F)cc1)C(=O)O (stereo not drawn)
inactive: activity change, negative = cytotoxicity [1] 1.08% [at 6.97 µM] | activation (H2AX phosphorylation) [2] -2.92% [at 14 µM] | activity change, negative = cytotoxicity [18] 0.454% [at 14 µM] | activity, negative = inhibition [4] 1.15% [at 8.39 µM] | activity change, positive = activation [5] 0.59% [at 8.39 µM] | activity change, negative = cytotoxicity [6] -1.43% [at 6.97 µM] | activity change, negative = cytotoxic [7] -0.0847% [at 6.97 µM] | cytotoxicity [20] 7.03% [at 6.97 µM] | activity change, negative = cytotoxic [8] -10.7% [at 6.97 µM] | cytotoxicity increase [9] 10% [at 6.97 µM] | activity change, negative = cytotoxicity [10] 1.36% [at 6.97 µM] | viability change, negative = cytotoxic [11] 1.3% [at 6.97 µM] | activity change [12] 11.7% [at 6.97 µM, hits give high values] | activity change, negative = cytotoxic [14] -6.06% [at 6.97 µM] | cytotoxicity [15] 7.85% [at 6.97 µM] | cytotoxicity increase [16] 7.77% [at 6.97 µM] | activity change, negative = cytotoxicity [17] -1.64% [at 6.97 µM]

Cc1onc(-c2ccccc2)c1C(=O)Cl
inactive: Potency [1] | Potency [2] | Potency [18] | Potency [6] | Potency [7] | Potency [8] | Potency [9] | Potency [10] | outcome [11] | Potency [12] | Potency [14]
